Measurements: PubChem BioAssay AID2783 (National Center for Advancing Translational Sciences (NCATS), 2010)
Results filed as inconclusive are left out. Calls of active or inactive are those of the source. The call rests on the fitted dose curve; in most records, active means well fitted inhibition curve with a large enough effect in the polarisation, with a control signal flat (not every such curve was filed as active); inconclusive means small, poorly fitted or top-dose-only effect, or effect the other way, or a change in a side signal; inactive means no such curve, though single readings can be large or run the other way; the % refers to the polarisation.

target: Menin (Homo sapiens) (UniProt O00255); test: Confirmation of Inhibitors Targeting the Menin-MLL Interaction in MLL Related Leukemias: Competition With Fluorescein Labeled MLL-derived Peptide; conditions: Fluorescence polarization, fluorescein-MLL peptide displacement from menin; series mostly up to 100 µM
Sequence (O00255 whole entry, looked up): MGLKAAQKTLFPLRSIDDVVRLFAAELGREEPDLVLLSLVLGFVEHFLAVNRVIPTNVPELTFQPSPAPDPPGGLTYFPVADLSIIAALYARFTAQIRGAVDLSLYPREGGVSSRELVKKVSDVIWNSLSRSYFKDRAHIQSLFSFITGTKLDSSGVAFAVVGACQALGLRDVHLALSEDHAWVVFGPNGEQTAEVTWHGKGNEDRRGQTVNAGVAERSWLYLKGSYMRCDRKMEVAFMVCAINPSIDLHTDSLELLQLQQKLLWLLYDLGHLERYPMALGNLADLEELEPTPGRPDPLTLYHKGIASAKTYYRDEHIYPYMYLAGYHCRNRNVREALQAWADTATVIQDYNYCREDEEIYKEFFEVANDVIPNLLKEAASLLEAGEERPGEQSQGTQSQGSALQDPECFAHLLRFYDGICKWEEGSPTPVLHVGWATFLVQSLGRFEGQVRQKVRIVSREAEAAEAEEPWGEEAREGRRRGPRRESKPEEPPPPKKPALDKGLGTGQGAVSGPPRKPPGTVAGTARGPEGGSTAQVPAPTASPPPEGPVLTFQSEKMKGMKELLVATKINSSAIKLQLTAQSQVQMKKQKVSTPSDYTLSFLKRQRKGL

outcome, inactive:
O=C(N/N=C/c1cn(-c2cccs2)nc1-c1ccccc1)c1ccccc1O
O=S(=O)(Nc1cccc(-c2cn3cccnc3n2)c1)c1ccccc1
COCCn1c(C)c(C)c2c(NCCc3ccccc3)ncnc21
O=C(CS)Nc1ccc2ccccc2c1
Cc1ccccc1-c1n[nH]c(=S)n1C
O=C(/C=C/c1ccccc1)c1cccs1
O=C(c1cc(F)c(F)cc1Cl)N1CCN(c2ncccn2)CC1
O=C(NNCS(=O)(=O)O)c1ccncc1
CCN(CCn1cccn1)Cc1ccccc1OCC(O)CN1CCc2ccccc2C1 (stereo unspecified)
COc1cc(SC)ccc1C(=O)Nc1cccc(C2OCCCO2)c1
CN1CCN(CC(=O)Nc2ccc(S(=O)(=O)N(C)C)cc2)CC1
Cc1cc2cc(C(c3nnnn3CC3CCCO3)N3CCCc4ccccc43)c(=O)[nH]c2cc1C (stereo unspecified)
CCCC(=O)Nc1cccc(NC(=O)c2ccc([N+](=O)[O-])cc2Cl)c1
CCN1CCN(CC(=O)Nc2ccc(C(C)=O)cc2)CC1
COc1cccc(-c2nn(-c3ccccc3)cc2/C=C\C(=O)c2cccs2)c1
O=C(Nc1cc(Br)ccc1O)c1cc(-c2ccccc2)on1
